Compound activity as filed in PubChem BioAssay.
PREPL inhibitor = PREPL enzyme inhibitors, primary screen, biochemical, fluorescence polarization; Prolyl endopeptidase-like (Homo sapiens), Q4J6C6; recombinant PREPL, fluorescence polarization activity-based probe; inhibition, % at 5.96 µM; actives 0.68% (n = 320,000); in the data active = inhibition above about 43%;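 note: 0% = enzyme with DMSO and 100% = wells lacking enzyme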
PP5 primary = PP5 phosphatase inhibitors, primary screen, biochemical, fluorescence; inhibition, % at 6.7 µM; purified PP5c, OMFP substrate fluorescence; actives 0.18% (n = 320,000); Serine/threonine-protein phosphatase 5 (Homo sapiens), P53041; AID 1987, 2009;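 active = inhibition above the campaign's mean inhibition across all tested compounds plus 3 SD, cut at about 9.5% in these data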;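 note: 0% = DMSO only and 100% = 100 µM cantharidin control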
Target sequence (P53041 whole entry, looked up): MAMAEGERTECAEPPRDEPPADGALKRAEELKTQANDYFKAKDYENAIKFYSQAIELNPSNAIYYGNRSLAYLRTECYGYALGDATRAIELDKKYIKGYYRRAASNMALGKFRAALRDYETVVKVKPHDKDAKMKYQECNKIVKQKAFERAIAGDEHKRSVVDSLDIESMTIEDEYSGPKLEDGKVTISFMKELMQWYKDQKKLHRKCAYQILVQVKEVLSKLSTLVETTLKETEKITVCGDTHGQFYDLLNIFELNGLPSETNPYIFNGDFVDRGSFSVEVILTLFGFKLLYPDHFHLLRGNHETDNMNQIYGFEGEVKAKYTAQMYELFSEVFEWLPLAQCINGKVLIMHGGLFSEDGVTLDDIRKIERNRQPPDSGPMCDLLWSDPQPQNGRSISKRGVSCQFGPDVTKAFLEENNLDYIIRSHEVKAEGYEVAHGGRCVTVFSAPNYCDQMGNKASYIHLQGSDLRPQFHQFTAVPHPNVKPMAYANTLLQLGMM
DNA FID counter = compounds displacing fluorescent DNA intercalator, primary screen, artefact control for HCV NS3 helicase inhibitor project, biochemical, FID fluorescence; actives 0.17% (n = 290,000); DNA fluorescent intercalator displacement; inhibition, % at 7.9 µM; in the data active = inhibition above about 37%;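 note: 0% = vehicle and 100% = reference compound; higher means more ethidium bromide displaced from hairpin DNA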
PP1 inh = PP1-alpha phosphatase inhibitors, primary screen, counter-screen for PP5 inhibitor project, biochemical, fluorescence, OMFP substrate, single point; Serine/threonine-protein phosphatase PP1-alpha catalytic subunit (Homo sapiens), P62136; purified PP1alpha; inhibition, % at 6.7 µM; actives 0.9% (n = 320,000); AID 2235, 2010;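 active = inhibition above the mean inhibition of all tested compounds plus 3 SD, computed separately for each screening campaign, cut at about 15% in these data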
TMEM16A inh = TMEM16A chloride channel inhibitors, primary screen, cell-based, HTS | actives 1.2% (n = 310,000) | HEK293 TMEM16A/YFP iodide influx fluorescence, ionomycin | normalized B-score (activity score, 25-100; higher = stronger inhibition) at 10 µM | Anoctamin-1 (Mus musculus), Q8BHY3;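 active = ratio plate-corrected score three or more library SD toward inhibition, starting fluorescence score within five deviations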;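 note: score derived from kinetic fluorescence span divided by baseline fluorescence per well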
ANO1 activ = TMEM16A chloride channel activators or potentiators, primary screen, cell-based, HTS; Anoctamin-1 (Mus musculus), Q8BHY3; HEK293 TMEM16A/YFP-H148Q/I152L, iodide quench fluorescence; hits give low values; B-score at 10 µM; actives 0.3% (n = 340,000);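 active = fluorescence-ratio B-score plate-corrected deviation score at least 3 library SD below zero, with starting fluorescence score within 5 deviations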;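 note: channel opened by trigger with iodide after compound preincubation; score built on the fluorescence ratio of max minus min over baseline; more negative score means more quench and so TMEM16A activation or potentiation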
PP1 inh confirm = PP1 phosphatase inhibitors, confirmation, biochemical, fluorescence, OMFP substrate, triplicate | actives 52% (n = 1,900) | purified PP1alpha | inhibition, % at 6.7 µM | shares compounds with PP1 inh;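 active = mean PP1 inhibition above a set limit taken from the earlier primary screen, cut at about 15% in these data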
PP5 inh counter = PP5 phosphatase inhibition by PP1 hits, confirmation, counter-screen for PP1 inhibitor project, biochemical, fluorescence, triplicate | shares compounds with PP1 inh | purified PP5c, OMFP fluorescence | inhibition, % at 6.7 µM | actives 4% (n = 1,900) | AID 2360, 2010;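 active = mean PP5 inhibition over triplicate wells above about 9.5% taken from the earlier PP1 screen, limit read from the data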
* marks the source's active call; other numbers are inactive results; i = inactive; · = no result given. An excerpt weighted towards active compounds, which were near 2.7% of everything screened.

SMILES | PREPL inhibitor | PP5 primary | DNA FID counter | PP1 inh | TMEM16A inh | ANO1 activ | PP1 inh confirm | PP5 inh counter
Cc1ccc(-c2csc(Cc3nc(-c4ccc5c(c4)CCC(=O)N5)cs3)n2)cc1 | 19.3 | 3.9 | -26.1 | 36.1* | i | i | 16.3* | -2.4
COc1cc(C2c3cc4c(cc3OC(NCc3ccccc3)C2C)OCO4)cc(OC)c1OC (stereo unspecified) | · | · | · | · | · | i | · | ·
COC(=O)c1c(C)[nH]c(C(=O)OCC(=O)c2ccc(C)s2)c1C | 12.8 | · | · | · | · | i | · | ·
Cn1c(SCC(=O)c2ccccc2)nnc1-c1cccc(N)c1 | 12.6 | -6.0 | -1.4 | -3.6 | i | i | · | ·
COc1cc(/C=C/c2ccc3cccc(O)c3n2)cc(OC)c1OC | 21.2 | 2.0 | -28.8 | 8.1 | i | i | · | ·
COc1cccc(NC(=O)CN(C)C(=O)CCN2C(=O)C3CC=CCC3C2=O)c1 (stereo unspecified) | · | · | · | · | · | i | · | ·
CCc1ccc(N=C2NC(=O)/C(=C/c3cc(Br)c(OCC(=O)O)c(OC)c3)S2)cc1 | 16.2 | 0.2 | 2.3 | 30.3* | i | i | 21.1* | 2.0
CCCCCC(=O)Cc1cc(O)cc2c1C(=O)Oc1cc(O)c(C(=O)O)c(CCCCC)c1O2 | 14.4 | 6.7 | · | 28.9* | 25* | · | 37.5* | 3.2
O=C(Nc1ccc(NC(=O)c2ccccc2O)cc1)Nc1ccc(F)cc1F | 3.3 | -2.5 | 1.7 | -0.3 | i | i | · | ·
Cc1ccc(C)c(S(=O)(=O)N2CCN(c3nc(-c4cccnc4)nc4ccccc34)CC2)c1 | -4.7 | 1.9 | · | 18.6* | · | i | 18.4* | 0.9
O=C(N/N=C/c1ccc(O)c(O)c1O)/C(=C/c1ccc([N+](=O)[O-])cc1)NC(=O)c1ccccc1 | 11.8 | 1.8 | -7.7 | 31.9* | i | i | 36.3* | -1.9
Cc1ccc(C(=O)Nc2nc(-c3ccccn3)cs2)o1 | 9.8 | 0.3 | -11.3 | 23.4* | i | i | 12.9 | -1.7
COc1cccc(/C=C/c2ccc3cccc(O)c3n2)c1OC | -1.5 | -0.2 | -26.3 | 20.0* | i | i | 16.8* | -4.2
CCN(C(=O)COC(=O)CCNS(=O)(=O)c1ccccc1F)c1c(N)n(Cc2ccccc2)c(=O)[nH]c1=O | 8.2 | · | · | · | · | i | · | ·
Cc1cc(N/N=C/c2cccc(Cl)c2)nc(-n2nc(C)cc2C)n1 | 0.9 | 3.2 | -6.5 | 18.4* | i | i | 22.9* | -2.8
Cc1ccccc1NC(=O)COC(=O)/C=C/c1cn(-c2ccccc2)nc1-c1cccnc1 | -13.6 | 1.6 | -10.3 | 31.6* | i | i | 31.7* | -4.4
O=C(O)C1Nc2ccc(Br)cc2C2C=CCC12 (stereo unspecified) | 24.2 | 1.6 | -12.3 | 38.1* | i | i | 5.6 | -2.0
O=C(O)C1=CC[C@@H](c2ccc(Cl)cc2)N(S(=O)(=O)c2ccc(Cl)cc2)[C@H]1c1ccc(Br)cc1 | 5.9 | · | · | · | · | · | · | ·
COc1cc(/C=C/c2ccc3cccc(O)c3n2)cc(Cl)c1OC | 20.5 | 0.2 | -12.1 | 18.1* | i | i | 26.4* | 1.0
CCOC(=O)/C(C#N)=C(\O)c1ccc(NC(=O)c2ccc([N+](=O)[O-])cc2)cc1 | 7.8 | -0.4 | -7.2 | -5.0 | i | i | · | ·
CC(C)CN(C(=O)COC(=O)c1c2c(nc3ccccc13)CCC2)c1c(N)n(Cc2ccccc2)c(=O)[nH]c1=O | 3.3 | 4.7 | -30.0 | 2.3 | i | i | · | ·
c1cc(CNc2ccc(N3CCOCC3)cc2)ccn1 | 21.7 | 1.5 | -6.3 | -5.4 | i | i | · | ·
CC(=O)Oc1ccc(-c2ccc(C(=O)NCCc3ccc(S(N)(=O)=O)cc3)cc2)cc1 | 1.5 | -2.2 | -11.1 | 24.0* | i | i | 18.1* | -2.5
Cc1ccc(NC(=O)c2cc(-c3ccco3)nc3ccccc23)cc1S(=O)(=O)N1CCOCC1 | -3.3 | 1.4 | -31.6 | 22.7* | i | i | 23.6* | 2.6
Cc1cc(C)c2sc(N(CCCN(C)C)C(=O)c3ccc(S(=O)(=O)N(C)Cc4ccccc4)cc3)nc2c1 | 17.3 | 2.4 | · | 10.0 | i | i | · | ·
SMILES | PREPL inhibitor | PP5 primary | DNA FID counter | PP1 inh | TMEM16A inh | ANO1 activ | PP1 inh confirm | PP5 inh counter
CSC(=NS(=O)(=O)c1ccc(N)cc1)NS(=O)(=O)c1cccs1 | · | · | · | · | · | i | · | ·
CCOC(=O)C1=C(c2ccccc2)NC(N)=NC1c1ccc(OCc2ccc(Cl)cc2)c(OC)c1 (stereo unspecified) | 24.0 | 5.3 | 9.7 | 24.9* | i | i | 29.0* | -0.3
COc1ccc(Cl)cc1NC(=O)CN(C)C(=O)c1cn(-c2ccccc2)nc1-c1cccnc1 | -13.9 | -1.5 | · | -4.4 | i | i | · | ·
COc1ccc(NC(=O)c2cc(-c3ccco3)nc3ccccc23)cc1S(=O)(=O)N1CCOCC1 | 11.8 | 1.8 | -23.0 | 44.7* | i | i | 8.7 | -4.4
CCOC(=O)c1sc(-c2cccc(C(F)(F)F)c2)nc1O | 2.3 | -2.2 | -8.9 | 17.8* | i | i | 17.4* | -3.2
CCOc1ccc(S(=O)(=O)N(CC(=O)N/N=C/c2ccc(-c3ccc([N+](=O)[O-])cc3)o2)c2ccccc2)cc1 | 35.0 | 2.3 | 0.1 | 32.9* | i | i | 35.1* | -0.4
CC(C)[C@H](NC(=O)c1ccccc1Cl)C(=O)Nc1nc(-c2ccccn2)cs1 | -4.5 | 2.8 | -26.4 | 17.6* | i | i | 26.9* | 0.3
CCCCn1c(N)c(N(CCOC)C(=O)c2cc(-c3ccc(F)cc3)nc3ccccc23)c(=O)[nH]c1=O | 12.4 | 1.4 | · | 3.0 | i | i | · | ·
O=C(O)CCC(=O)N1N=C(c2c(-c3ccccc3)c3cc(Cl)ccc3[nH]c2=O)CC1c1ccco1 (stereo unspecified) | 8.1 | 1.8 | -48.6 | 3.2 | i | i | · | ·
